The assay addresses T1, USP38, Q8NB14.
T1 chain: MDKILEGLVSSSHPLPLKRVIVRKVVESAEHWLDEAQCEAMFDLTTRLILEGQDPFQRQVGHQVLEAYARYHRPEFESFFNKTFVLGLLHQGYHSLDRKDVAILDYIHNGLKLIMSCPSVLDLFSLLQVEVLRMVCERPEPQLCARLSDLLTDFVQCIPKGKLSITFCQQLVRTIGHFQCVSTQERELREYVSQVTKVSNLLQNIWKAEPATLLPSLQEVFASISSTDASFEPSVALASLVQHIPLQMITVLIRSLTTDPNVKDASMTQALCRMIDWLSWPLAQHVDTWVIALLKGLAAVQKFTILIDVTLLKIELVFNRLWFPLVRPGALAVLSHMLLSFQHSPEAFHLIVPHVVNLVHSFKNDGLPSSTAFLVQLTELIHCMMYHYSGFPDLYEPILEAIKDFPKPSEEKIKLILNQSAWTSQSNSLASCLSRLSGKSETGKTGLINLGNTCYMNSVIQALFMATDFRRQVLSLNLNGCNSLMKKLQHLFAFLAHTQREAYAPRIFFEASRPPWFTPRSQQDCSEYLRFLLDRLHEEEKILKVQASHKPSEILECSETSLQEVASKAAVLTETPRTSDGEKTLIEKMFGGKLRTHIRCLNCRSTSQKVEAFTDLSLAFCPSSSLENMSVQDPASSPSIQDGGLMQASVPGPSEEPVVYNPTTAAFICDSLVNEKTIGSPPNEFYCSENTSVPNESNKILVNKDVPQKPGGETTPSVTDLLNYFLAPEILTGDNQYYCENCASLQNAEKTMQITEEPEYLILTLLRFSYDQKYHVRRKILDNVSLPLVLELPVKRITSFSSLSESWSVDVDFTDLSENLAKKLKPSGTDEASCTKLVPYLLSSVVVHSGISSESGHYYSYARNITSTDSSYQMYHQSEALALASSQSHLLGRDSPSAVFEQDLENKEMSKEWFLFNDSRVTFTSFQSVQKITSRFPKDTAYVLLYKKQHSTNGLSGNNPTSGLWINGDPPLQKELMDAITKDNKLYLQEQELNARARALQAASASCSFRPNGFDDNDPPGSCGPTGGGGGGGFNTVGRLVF
Briefly: median log2 fold change of GCK-ALFA target abundance (FLAG IP / Myc IP barcode read proportion) (log2 ratio); each designed protein is fused to an ALFA-tag nanobody in HEK293 cells to bring the named protein to FLAG-tagged glucokinase (GCK); Myc marks an untargeted standard; higher = target protein stabilised (more abundant). To be noted: target protein: 3xFLAG-MCP-GCK-ALFA reporter; HEK293 landing pad (RPLP). The method in brief: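 The readout is target abundance, the per-binder median log2 ratio of FLAG to Myc barcode read proportions. It came from HEK293 landing-pad cells carrying a recombined ALFA-nanobody-fused binder library, induced with 2 μg mL^−1 doxycycline and transfected with a plasmid for a FLAG-tagged target and a Myc-tagged standard. After 48 h, lysates were immunoprecipitated with anti-FLAG and anti-Myc, and circular RNA barcodes were reverse transcribed, amplified and sequenced. Each barcode needed a proportion of at least 10^−7 in both replicates and each binder at least 3 barcodes per replicate, a pseudocount of 10^−6 was added, and the replicates were pooled.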

B1: usp_38_diff_out_1_101_8 (protein)
chain: LEEELEKALKEFNETIEKAMEAWKEIAKIYKELGNEEKAEKAERQLAALESYKKEHTKFIEELKKEDLESALELAKLSLKNAKSILKEAEERLKKAKALK
As to B1, the “median log2 fold change” value turned out to be 0.118.

B2: usp_38_diff_out_1_147_15 (protein)
chain: SPADEADAEAEAEARERLREFARESLDELEANRDRLSLDRRVTQAGGLFTIAVELGDRELLLRVAALLLEDPEALAAVRARLSPEERAALEAAVAEVRAA
For B2, the “median log2 fold change” value amounted to 0.0346.

B3: usp_38_diff_out_1_153_18 (protein)
chain: SRLDELRARLERILAEARELKAEIKALIEAGTMTREKVEEYADRLAALAAEFREIRAEAAEDPAAYAALRPLFRETQAALDEAVDALEEAGRLVFEREAE
For B3, the “median log2 fold change” value was determined as 0.0475.

B4: usp_38_diff_out_1_101_4 (protein)
chain: MEERLEKAKKEIEEALEEIIKIYEETAKAAKAAGDEALAERWKRFAEAMRTYRESLERTLEELREQDLESALAFAEAALEVTKSLLKEAKEEAEKAKKAL
As to B4, the “median log2 fold change” value was -0.644.

B5: usp_38_diff_out_18_28_432 (protein)
chain: EEEEIKKLIEEAEKKMDELIDEYVKISTEGFLKINESDKGEELLEAINELADEVGKAAKAVNEMRKNRNDKEKVEEYLKKFEEAYKKAKEKIEEIKKLIE
In the case of B5, the “median log2 fold change” value was -0.257.

B6: usp_38_diff_out_1_101_11 (protein)
chain: LEAELAAARAEFDAAAADLLAAARAALAEVKALGDAAAAARFARYLAAYESFIADTRRTADEIAEQDKESAIEFLKAATENLRTLKEEVEAELARIKAKL
Turning to B6, the “median log2 fold change” value is -0.315.

B7: usp_38_diff_out_1_153_24 (protein)
chain: VKLEELKKRVEEITKRAKELKKEAEELLKSGNATREEVDRLADELGRLAVELRELRSIAAEDEEVYKALKPLFKEANEALDEAVDALNEAGRRVFLKEAE
With B7, the “median log2 fold change” value is 0.085.

B8: usp_38_diff_out_18_28_433 (protein)
chain: SLEANRALIAKYEAEADALIDEATKAATEGFLKYHENPDDEKLLEAINKLMDAVGKAAAAVRRMREHIHDPEAVAKYAKEFEKAKKEAEEKLKELKKLIK
Regarding B8, the “median log2 fold change” value was found to be 0.116.

B9: usp_38_diff_out_18_28_431 (protein)
chain: AEAAIQAKIDAAEKEMDALIDEYVKVATEGFLALDESDKGEELEAAINELADAVGAAAAAVNEMRRNRDDPAAVDAQLAKFNAAKKKAKEKIKEIKKLLK
For B9, the “median log2 fold change” value is -0.437.

B10: usp_38_diff_out_1_153_27 (protein)
chain: SELEELKKKIEEITKEAEKLKKEAEKLIKDGTATREKVDELADKLGKLAVELREIRSKAAESGEYYKKLKPLFKKAEKALNEAVDALNKAATLVFEKEAE
As to B10, the “median log2 fold change” value stood at 0.0209.

B11: usp_38_diff_out_1_101_9 (protein)
chain: MEAELAAAKAAFDAAAAALLKAAEDALAKIKAEGTPEQAAEMERHLAAIKSFIADSRKTLEEIAEQDKEAAIEFANAATTVLNILTAEVKEETARLLAKA
As to B11, the “median log2 fold change” value is -0.957.

B12: usp_38_diff_out_18_31_437 (protein)
chain: SLREEAERVAEEARRLAEELKEKSKELKEAIKKGDKEKAEKLMEEMERLKEELGRAYLRLRDLAREDPSNRPLLKEVTKEANEAVDEYTEAEEAYFLFKA
With B12, the “median log2 fold change” value was -1.39.

B13: usp_38_diff_out_1_153_19 (protein)
chain: SELEELKKELEKIKEEAKKLKEEIEKLIKEGKMTREKVDEYADKLGELAKRFREIRSKLAQNPEAYKELKELLKETEKELNEAVDALNEAGRLVFLKEAE
Turning to B13, the “median log2 fold change” value was -0.00147.

B14: usp_38_diff_out_18_30_435 (protein)
chain: EEEDEETQKFIDEELRKILAESTEELAREVRRRLPDSPEAREIAELLEEASRLIKEGTPEALKKALEKLERALELLKKNPQAPDRLLTATAGMIEVLKEL
Regarding B14, the “median log2 fold change” value turned out to be 0.231.

B15: usp_38_diff_out_1_153_16 (protein)
chain: SELEKMKEELEKILEEAKKLKEEIEKLIKEGKMTREKVDKYADELAELAKRFRELRSKAAENPEYYKELKELFKETLKALNEAVDALTKAAEQVFLKEAE
Regarding B15, the “median log2 fold change” value was -0.51.

B16: usp_38_diff_out_1_101_12 (protein)
chain: LEAELAKAREAFRAAVAEVEAVLEEAEALAKAAGDAARAARWARQLAAVRAWRADLERTLEEIAAQDLESALELAKAALENAKTLLAEAKAELAAYKAKL
On to B16, for which the “median log2 fold change” value was -0.00433.

B17: usp_38_diff_out_18_31_441 (protein)
chain: SLRERGREVAERAREAIRRLRELAERLLEAIKEGKREEAEELAKEMDEELVELGRAYQELRDLAREDPSLRPLLKEVEEEANEAIDLYNKAMEELFLFKS
B17: the “median log2 fold change” value was -0.642.

B18: usp_38_diff_out_1_153_25 (protein)
chain: SELEELKKKVEEIKKEAEKLKKEAEELIKSGEATREKVEELADKLGKLSVELREIRSKAAESGEYYKELKPLFKEAEEALNEAVDALEKAAREVFLKEAE
With B18, the “median log2 fold change” value was -0.027.

B19: usp_38_diff_out_1_101_7 (protein)
chain: LEEELKKALEEFNETIDKAIKVYEEIAKLYKKMGKEEKAEKAERQRKALETWREDSTAFIEELAKEDLESALELAKLALENAKTILKEAEEELKKVKAEE
As for B19, the “median log2 fold change” value was -0.366.

B20: usp_38_diff_out_1_153_20 (protein)
chain: SRLEELRKELEEILEEAKRLRDEIERLIAEGRMTRELVDRYADRLGELAARFREIRAELADDPEAYKELRPLLKETQAALDAAVDALERAGRLVFLREAE
In the case of B20, the “median log2 fold change” value is -0.0906.

B21: usp_38_diff_out_1_153_26 (protein)
chain: SELEKLEKEIKKITEEAKKLKEEAEKLIEDGTATREKVDELADRLGKLAVELREIRSKAAESGDYYKKLKPLFEEAEKALNEAVDALNKAGTLVFEKEAE
Turning to B21, the “median log2 fold change” value was found to be 0.457.

B22: usp_38_diff_out_1_153_17 (protein)
chain: SRLEELKKRLEEILEEAKRLKEEIERLIAEGTMTREKVDEYADRLGKLAVEFREIRAEAAEDPEIYKELKELFKETEKALNEAVDALERAGRLVFLREAE
For the molecule B22, the “median log2 fold change” value is -0.168.

B23: usp_38_diff_out_1_147_14 (protein)
chain: SAADEADAAAQAEIDERLRRFARESLDDFEANRDRYSPDRATVALGGLITTAIELGDRELLLRAAALLLKDPAVRAAVLARLDPAARAAFEEAEAEVRAA
On to B23, for which the “median log2 fold change” value came out at 0.247.

B24: usp_38_diff_out_18_30_434 (protein)
chain: EEEDEETEEYIRNKLLEFTAESTRDLAERVRRRLPDSPRAREIARLLEEASELLKKRTPEALEEAARLLERALELAEADPRATDRLLTSLRGLLTVVKEL
For the molecule B24, the “median log2 fold change” value was -0.134.

B25: usp_38_diff_out_1_153_22 (protein)
chain: MKEEELEKKVEEIKKKAKELLKEAKKLLESGKATREEVDKLADELGKLAVELRELRSEAAEDEEVYKKLKEKFKEAEKALNEAVDALNEAARRVFLKEAE
With B25, the “median log2 fold change” value turned out to be 0.146.

B26: usp_38_diff_out_18_31_442 (protein)
chain: SVVEEAKRVAKEALEAIEKLKKTIDELKKAIGKDPKKAEELLKKARELLKKFSELYLRLRDLRRQAPEQIRPLLEELEKKADEAIDKYEEAETAYFLAKA
As for B26, the “median log2 fold change” value was -0.788.

B27: usp_38_diff_out_1_147_13 (protein)
chain: SAADEADREAEAEAREKLRRFAWESLEELEKNRDKLSLDRLTIGAGGLLVVALELGDEELLLRVAALLLEDPEVLARVRARLSPEERARLEAAVARVRAA
As to B27, the “median log2 fold change” value was -1.17.

B28: usp_38_diff_out_1_153_23 (protein)
chain: MKEEELRKRLEEIKKKAEELKKEAEALLKSGNATREKVDALADKLGALAVELRELKALAAQDPEVYKALKPLFKETEKALNEAVDALNEAARQVFLKEAE
Consider B28, for which the “median log2 fold change” value was 0.0874.

B29: usp_38_diff_out_18_30_436 (protein)
chain: SAEDEETERYIREALRKATAESLRELAERLERRLPDSPEAREIVALVREAARLLEEGTPEALAQAAALLRRALALLEADPRATDRELTALRGLLVVVEEL
As to B29, the “median log2 fold change” value was 0.0576.

B30: usp_38_diff_out_18_31_440 (protein)
chain: SLRERAERVREELERAAERMKRLAEELKEAIKAGDRERAERLMEEMDREMERLGRAYLELRDLAREDPSLRPLLKEAERRANEAVDAYTEAATAYHLFKA
For B30, the “median log2 fold change” value is -0.671.

B31: usp_38_diff_out_1_153_21 (protein)
chain: SELEELKKELEEILEEAKKLKEEIEKLIKEGKMTLEKVDKLADELGRLSKRFREIRSKAAENPEYYEKLKELFKETEEELNKAVDALNEAGRLVFLKEAE
Take B31: the “median log2 fold change” value came out at 0.358.

B32: usp_38_diff_out_1_101_6 (protein)
chain: IEKELKKALEEFNKTLDETIKVYEEIEKLYKEMGNEEKAERAQRQRDALETYRKDTTAFIEELYKEDPESALELAKLALENAKTILKEAEKELKEVKAEK
Regarding B32, the “median log2 fold change” value was -0.129.

(Values after the supplement of paper PMC12632987.)
